In PubChem BioAssay (NCATS):
Results filed as inconclusive are left out. The source made the active and inactive calls. Unless noted, calls follow the shape of the dose curve; as a rule, active = well fitted curve in the direction sought with a large enough effect; inconclusive = small, poorly fitted or top-dose-only effect, or another doubt; inactive = no such curve, though single readings can be large; an effect the other way counts as inactive or inconclusive.

Key:
[1] = Primary qHTS for inhibitors of La Crosse Virus (LACV) - induced cell death in SH-SY5Y cells (AID 1508616); details: SH-SY5Y LACV cytopathicity rescue, ATP luminescence, 6 d; series mostly up to 4.29 µM;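 also: top concentration of the series differs between compounds; higher means more rescue of cells from virus-induced death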
Procedure, shortened: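 SH-SY5Y, 6000 cells/well; cpd via pin tool in DMSO; LACV 0.01 MOI; 6 d 37C 5% CO2; ATPLite, 5 min RT; luminescence normalized to ±virus DMSO controls.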

[2] = molecular target: Calcium and integrin-binding protein 1 (Homo sapiens) (UniProt Q99828); assay: Primary qHTS for Identification of Calcium Integrin Binding Protein 1 (CIB1) Competitor (AID 1508620); details: CIB1-GST / FITC-alphaIIb peptide fluorescence polarization; series mostly up to 114 µM;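 also: GST tagged CIB1 binding a fluorescein labelled alphaIIb integrin peptide tracer; top concentration of the series differs between compounds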
Calcium and integrin-binding protein 1 (Homo sapiens), sequence (Q99828 whole entry, looked up): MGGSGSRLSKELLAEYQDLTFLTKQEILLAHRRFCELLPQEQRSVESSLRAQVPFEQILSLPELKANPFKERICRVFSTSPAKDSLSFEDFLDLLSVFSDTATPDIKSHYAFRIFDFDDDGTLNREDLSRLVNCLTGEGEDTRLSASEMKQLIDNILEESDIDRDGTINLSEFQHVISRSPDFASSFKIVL
Procedure, shortened: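 Fluorescence polarization competition: CIB1-GST (1 uM final) preincubated with compound 15 min at room temperature, then FITC-labeled alphaIIb peptide (100 nM final) added for another 15 min. Polarization read at Ex 480/Em 540.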

[3] = Primary qHTS for small molecule stabilizers of the endoplasmic reticulum resident proteome: Secreted ER Calcium Modulated Protein (SERCaMP) assay (AID 1508630); details: SH-SY5Y GLuc-SERCaMP (Gaussia luciferase released on ER calcium loss) secretion, thapsigargin, luminescence; series mostly up to 38.4 µM
Procedure, shortened: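 The SH-SY5Y reporter protocol was run at 3 concentrations up to 38.3 uM (primary) or 11 concentrations (follow-up): 16 h compound, 100 nM thapsigargin for 4 h, then extracellular luciferase luminescence.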

[4] = A High-Content qHTS Against Drug Library for the Identification of Small Molecules that Inhibit DYT1 Early Onset Primary Dystonia-Associated Cell Pathology (AID 1645839; calls by dose curve); details: HEK293 Flp-In EGFP-delE TorsinA, punctate imaging, 48 h; series mostly up to 46.1 µM
Procedure, shortened: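 Induced EGFP-delE TorsinA cells are imaged after 48 h of compound treatment. Punctate fusion-protein distribution gives the %pathology value, while nuclei counts flag toxicity. Wild-type EGFP-hTOR1A cells define the normal pattern.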

[5] = molecular target: Cytochrome P450 2C9 (Homo sapiens) (UniProt P11712); assay: Cytochrome P450 family 2 subfamily C member 9 (CYP2C9) small molecule antagonists: luciferase biochemical (cell-free) qHTS assay (AID 1645842; active = well fitted curve in the direction sought with a large enough effect in the repeat runs; an effect the other way counts as inactive or inconclusive; also: nearly all actives have a fitted effect of over 55% in size); details: P450-Glo CYP2C9 enzyme assay, luciferin luminescence; series mostly up to 57.4 µM
Cytochrome P450 2C9 (Homo sapiens), sequence (P11712 whole entry, looked up): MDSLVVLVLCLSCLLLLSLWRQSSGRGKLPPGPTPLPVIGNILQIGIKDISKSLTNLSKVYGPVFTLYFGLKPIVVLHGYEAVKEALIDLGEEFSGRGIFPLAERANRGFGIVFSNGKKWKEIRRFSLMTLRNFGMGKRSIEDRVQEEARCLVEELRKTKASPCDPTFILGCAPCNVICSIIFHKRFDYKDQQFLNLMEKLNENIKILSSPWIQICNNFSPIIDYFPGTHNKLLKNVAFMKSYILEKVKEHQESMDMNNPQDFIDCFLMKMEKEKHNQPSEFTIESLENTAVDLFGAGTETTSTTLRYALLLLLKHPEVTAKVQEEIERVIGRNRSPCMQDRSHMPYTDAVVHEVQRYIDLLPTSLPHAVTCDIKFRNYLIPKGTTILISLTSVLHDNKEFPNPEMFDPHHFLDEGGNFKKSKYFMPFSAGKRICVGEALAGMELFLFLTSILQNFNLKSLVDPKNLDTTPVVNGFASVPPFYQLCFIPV
Procedure, shortened: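 P450-Glo CYP2C9 system: proluciferin substrate with enzyme in mix containing 0.4% BSA, 10 min at room temperature, then NADPH regeneration solution added and incubated 1 h at 37C. Detection reagent stopped reaction; luminescence read after 20 min as RLU.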

[6] = Cytotoxicity counterscreen for inhibitors of SARS-CoV-2 cell entry (AID 1645845; calls by dose curve; also: nearly all actives have a fitted effect of over 50% in size); details: cell viability (SARS-CoV-2 entry assay cells); series mostly up to 57.1 µM
Procedure, shortened: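 After a 15 min room-temperature ATPLite 1step step, luminescence reflected ATP remaining in HEK293-ACE2 cells exposed to compound for 1 h plus 48 h at 37 C, with percent activity set by cell and no-cell controls.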

[7] = Primary qHTS to identify inhibitors of SARS-CoV-2 cell entry (AID 1645846; calls by dose curve; also: nearly all actives have a fitted effect of over 45% in size); details: SARS-CoV-2 pseudovirus cell entry assay, luminescence; activity change, negative = inhibition: at 57.1 µM (top of the series) unless noted; series mostly up to 57.1 µM
Procedure, shortened: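 HEK293-ACE2 (Expi293F, stable hACE2), 1500 cells/well, o/n 37C; cpd 23 nL pin, 1 h; MLV-PP w/ SARS-CoV-2-S (Wuhan-Hu-1, Δ19 C-term); 48 h 37C; Bright-Glo luminescence; normalized vs S-PP and bald PP.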

[8] = Primary qHTS for inhibitors of nuclear receptor binding SET domain protein 2 (NSD2) in an isogenic RCH-ACV NSD2 p.E1099K mutant (9B) (AID 1645876); details: RCH-ACV (leukaemia line) NSD2 E1099K (9B) viability, CellTiter-Glo, 72 h; series mostly up to 44.9 µM; also: nearly all actives have a fitted effect of over 70% in size
[9] = molecular target: Cytochrome P450 2D6 (Homo sapiens) (UniProt P10635); assay: Cytochrome P450 family 2 subfamily D member 6 (CYP2D6) small molecule antagonists: luciferase biochemical (cell-free) qHTS assay (AID 1645840; active = well fitted curve in the direction sought with a large enough effect in the repeat runs; an effect the other way counts as inactive or inconclusive; also: nearly all actives have a fitted effect of over 55% in size; also: potency is read from the fitted curve at half-maximal effect); details: P450-Glo CYP2D6 enzyme, luciferin luminescence, 1 h; series mostly up to 57.4 µM
Cytochrome P450 2D6 (Homo sapiens), sequence (P10635 whole entry, looked up): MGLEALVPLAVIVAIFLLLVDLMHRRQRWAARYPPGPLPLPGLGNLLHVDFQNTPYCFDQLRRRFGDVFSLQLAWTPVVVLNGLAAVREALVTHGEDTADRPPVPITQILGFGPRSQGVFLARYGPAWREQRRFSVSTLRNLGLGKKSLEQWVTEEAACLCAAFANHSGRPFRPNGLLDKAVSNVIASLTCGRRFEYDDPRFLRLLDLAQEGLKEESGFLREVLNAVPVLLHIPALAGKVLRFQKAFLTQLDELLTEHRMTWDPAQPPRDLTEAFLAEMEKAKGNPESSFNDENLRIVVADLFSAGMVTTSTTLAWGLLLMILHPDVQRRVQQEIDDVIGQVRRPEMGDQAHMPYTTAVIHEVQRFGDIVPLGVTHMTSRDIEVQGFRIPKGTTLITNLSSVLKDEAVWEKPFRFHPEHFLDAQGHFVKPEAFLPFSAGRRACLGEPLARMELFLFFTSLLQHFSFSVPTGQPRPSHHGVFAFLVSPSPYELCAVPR
Procedure, shortened: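 P450-Glo CYP2D6 system: proluciferin substrate converted by enzyme to luciferin, read by luminescence proportional to activity. Enzyme-substrate mix with compound 10 min at room temperature, then NADPH regeneration 1 h before detection reagent.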

C=CCN1CC[C@]23CCCC[C@H]2[C@H]1Cc1ccc(O)cc13
inactive: outcome [1] | Potency [2] | outcome [3] | outcome [4] | Potency [5] | Potency [6] | Potency [8]
-14.7%: activity change, negative = inhibition [7]

CC1=C2[C@H]3OC(=O)[C@@H](C)[C@@H]3CC[C@@]2(C)C=CC1=O
2.07%: activity change, negative = inhibition [7]
inactive: outcome [1] | Potency [2] | outcome [3] | outcome [4] | Potency [9] | Potency [6] | Potency [8]

CN1C[C@@H](NS(=O)(=O)N(C)C)C[C@@H]2c3cccc4c3c(cn4C)C[C@H]21
inactive: outcome [1] | Potency [2] | outcome [3] | outcome [4] | Potency [5] | Potency [8]

CC1Sc2c(C(=O)O)c(=O)c3cc(F)c(N4CCNCC4)cc3n21 (stereo not drawn)
inactive: outcome [1] | Potency [2] | outcome [4] | Potency [9] | Potency [5] | Potency [8]

CC1COC2(c3ccccc3Cl)c3cc(Cl)ccc3NC(=O)CN12 (stereo not drawn)
active: Potency [9] 11 µM
inactive: outcome [1] | Potency [2] | outcome [3] | Potency [6]
